# KB-3-1 cytotox: kills parental KB-3-1 adenocarcinoma cells | Potency, µM (series often up to 46.1 µM), actives largely listed as cytotoxic | KB-3-1 viability, CellTiter-Glo ATP luminescence, 72 h | hit rate 1.4% among 400,000 | AID 1347075; also: nearly all actives have a fitted effect of over 60% in size
#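 Cytotoxicity in the drug-sensitive parental line KB-3-1 was scored as loss of CellTiter-Glo luminescence following 72 h incubation with compound. Values come from curve fitting of normalized concentration-response data.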
# DT40 TDP1 no CPT: qHTS for Inhibitors of human tyrosyl-DNA phosphodiesterase 1 (TDP1): qHTS in cells in absence of CPT; DT40 Tdp1-/- hTDP1 cells, no CPT, ATP luminescence, 48 h; Potency, µM (highest dose often 46.2 µM), without a hit: top-dose activity change, negative = growth inhibition, usual class: inhibitors; hit rate 15% among 420,000; also: nearly all actives have a fitted effect of over 55% in size
#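 Readout: luminescence from CellTiter-Glo after 30 min in the dark at RT. Cells: DT40 Tdp1-/- with stable hTDP1, 400/well. Exposure: compounds alone, ≥48 hr, 37 °C.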
# HT1080 IDH1KD tx: kills HT-1080 cells with IDH1 knockdown; HT-1080 IDH1 knockdown viability, ATP luminescence, 48 h; Potency, µM (highest dose often 46.1 µM), without a hit: top-dose activity, negative = toxicity, hits mostly cytotoxic; hit rate 2% among 360,000;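 also: 0% = DMSO wells and -100% = cell-free medium wells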
#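 Assay cells: HT-1080 with IDH1 knockdown, 750 per well, RPMI/5% FBS. Exposure: 48 h at 37 °C following 2 h pre-incubation. Read: CellTiter-Glo luminescence; fitted concentration-response, curve class assigned.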
# KB-V1 cytotox: kills drug-selected multidrug resistant KB-V1 cells | Potency, µM (series often up to 46.1 µM), actives largely listed as cytotoxic | KB-V1 MDR cells viability, CellTiter-Glo, 72 h | AID 1347076 | hit rate 3.4% among 400,000; also: nearly all actives have a fitted effect of over 60% in size
#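 KB-V1 MDR subline cells in DMEM (phenol-red free, 10% FBS) exposed to compounds in qHTS concentration series for 72 h at 37 degrees C. Viability read by CellTiter-Glo luminescence; concentration-effect curves fitted after normalization and correction.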
# HT1080-NT tox: kills 2HG-producing HT-1080-NT fibrosarcoma cells; HT-1080-NT fibrosarcoma viability, CellTiter-Glo ATP luminescence, 48 h; Potency, µM (series often up to 46.1 µM), for inactives: at the highest dose activity, negative = less viability, actives largely listed as cytotoxic; hit rate 1.6% among 360,000;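 also: NT is the 2HG producing partner of a matched IDH1 knockdown line; 0% = DMSO-treated cells and -100% = media-only wells without cells; nearly all actives have a fitted effect of over 55% in size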
#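 Viability of the 2HG-overproducing fibrosarcoma line after 48 hours of compound exposure at 37 degrees C was determined by luminescence with CellTiter-Glo, and concentration-effect curves were then fitted and categorized.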
# TDP1 cell CPT: DT40-hTDP1 cell growth loss with CPT | chicken DT40 Tdp1-/-;hTDP1 cells + 20 nM CPT, ATP luminescence, 48 h | Potency, µM (series often up to 46.2 µM), without a hit: top-dose activity change, negative = growth inhibition, most hits filed as inhibitors | hit rate 12% among 420,000; also: nearly all actives have a fitted effect of over 55% in size
#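 Cell growth measured by CellTiter-Glo luminescence after a minimum 48 h, 37 C compound exposure with 20 nM CPT in Tdp1-knockout DT40 cells stably expressing hTDP1, seeded 400/well; qHTS titration format.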
# Active calls of the source: *; i = inactive; ? = inconclusive; . = no result shown. Sampled rows, rich in hits. Any-hit rate of the full collection: about 19%. Calls follow the shape of the dose curve; as a rule, active = well fitted curve in the direction sought with a large enough effect; inconclusive = small, poorly fitted or top-dose-only effect, or another doubt; inactive = no such curve, though single readings can be large; an effect the other way counts as inactive or inconclusive. Unless noted, % is scaled to controls: 0 for no effect and ±100 for the full control effect; potency is read from the fitted curve at half-maximal effect.
SMILES,KB-3-1 cytotox,DT40 TDP1 no CPT,HT1080 IDH1KD tx,KB-V1 cytotox,HT1080-NT tox,TDP1 cell CPT
Cc1cc(C)c(S(=O)(=O)/N=C2/C=C(SCC(=O)O)C(=O)c3ccccc32)cc1C,?,1.8µM*,?,?,?,1.8µM*
O=C(CCNC(=O)N1CC(=O)Nc2ccccc21)NCc1cccc(C(F)(F)F)c1,i,-3%,11%,i,10%,-6%
COc1cc2c(cc1OC)/C(=C/C(=O)OCc1ccccc1)OC2,i,-22%,-9%,?,-18%,-26%
COc1ccccc1NC(c1cccnc1)c1ccc2cccnc2c1O (stereo not given),i,?,?,?,-15%,?
CC1Oc2ccccc2N(CC(=O)Nc2ccc3c(c2)OCO3)C1=O (stereo not given),i,-25%,-7%,21µM*,12%,-2%
O=C(NCc1ccccn1)Nc1cccc(F)c1,i,-3%,0%,i,1%,4%
O=C(Nc1ccc(S(=O)(=O)Nc2ncccn2)cc1)c1cccc(S(=O)(=O)N2CCOCC2)c1,i,?,0%,i,0%,-4%
O=C(O)/C=C/c1cn(-c2ccccc2)nc1-c1ccc2c(c1)OCCO2,i,?,-10%,i,-6%,-13%
S=C1SCN(Cc2cccnc2)CN1Cc1ccccc1,i,4.6µM*,21µM*,i,?,2.9µM*
COc1ccc(NC(=O)CN(C)C(=O)C(Sc2ccccc2)c2ccccc2)cc1 (stereo not given),i,?,-8%,i,-1%,16µM*
COc1cccc(C(=O)Nc2c(C(=O)N3CCN(c4ccc(F)cc4)CC3)oc3ccccc23)c1,i,?,.,?,.,?
Cc1ccc(NC(=O)c2ccccc2OCC(=O)c2ccccc2)cc1,i,?,-18%,i,-11%,?
Cc1ccc(-c2c3c(=O)n(C)c(=O)n(C)c3c3cnc4ccccc4n23)cc1,.,-14%,.,.,.,-14%
Cc1nc2ccccc2c2oc(C(=O)N3CCCC(C)C3)cc12 (stereo not given),i,?,0%,i,-1%,?
COc1ccc(OC)c(S(=O)(=O)N2CCN(CC(O)COc3ccc(C#N)cc3)CC2)c1 (stereo not given),i,23µM*,-1%,?,-6%,?
COc1ccc(CNC(=O)Nc2nc(C(N)Cc3ccc(C(F)(F)F)cc3)cs2)cc1 (stereo not given),?,21µM*,?,?,?,?
Cc1ccc(C(=O)Cn2nc(C)c([N+](=O)[O-])c2C)c(C)c1,i,-26%,13%,i,11%,-16%
CC(C)(C)OC(=O)N1CCCC(C(=O)Nc2cccc(C(=O)N3CCCCC3)c2)C1 (stereo not given),i,-24%,5%,i,10%,-17%
O=C(N/N=C/c1ccc(Br)s1)c1cccnc1,i,-11%,11%,i,10%,-7%
Cc1nc(NC(=O)CC(C)C)sc1-c1csc(Nc2ccc(Cl)cc2)n1,i,15µM*,-6%,i,-15%,?
CCC(C)NC(=O)c1sc2nc(C)c(C(=O)Nc3ccc(C)cc3C)c(-c3ccc(Br)cc3)c2c1N (stereo not given),i,?,.,i,.,?
Cc1ccc2cc(CN(Cc3nnnn3C3CCCC3)C3CCCCC3)c(=O)[nH]c2c1C,i,-5%,11%,i,4%,11%
COc1ccc(CCNC(=O)c2cc3n(n2)CCCN(Cc2ccc(C)cc2)C3=O)cc1OC,i,21µM*,.,i,.,?
COc1cc(OC)cc(C(=O)N[C@H](C(=O)NCc2ccco2)C(C)C)c1,?,15µM*,-6%,i,-2%,29µM*
C#Cc1ccc([C@H]2C=C(C(=O)NC3CC3)O[C@@H](OCC)[C@@H]2CCCO)cc1,i,23µM*,0%,i,-4%,?
CCOc1ccccc1CNCc1ccc(C(=O)O)cc1,i,-11%,6%,i,10%,-2%

# Bioassay records (PubChem)
